Data: the supplement of paper PMC10981050
“And” between values parts separate entries of the source, which are not always exact repeats. Equal values may be shown once. Where a name gives a salt, the structure may show the parent alone.

What was measured:
Assay in all cases: cell viability relative to vehicle control; higher = less cytotoxic
Details in all cases: 10 µM
[1] = tested on: K562
Summary of the method: (§1)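 Screening covered the Selleck bioactive, kinase and epigenetic probe libraries, less identity-inconsistent compounds, on CRISPR-edited mutant clones and isogenic wild-type clones of four leukaemia lines. Cells, at 2000 per well in 50 µL medium, received a single 10 µM acoustically dispensed dose. After 48 h the supernatant was removed and CellTiter-Glo luminescence was read. Viability was analysed in Genedata Screener as percent of the on-plate vehicle control.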

[2] = tested on: MARIMO
Summary of the method: as §1

[3] = tested on: MOLM14
Summary of the method: as §1

[4] = tested on: OCI-AML2
Summary of the method: as §1

SMILES | cell viability ([1]; SRSF2 genotype: SRSF2 P95H/wt) | cell viability ([1]; SRSF2 genotype: SRSF2 wt/wt) | cell viability ([2]; SRSF2 genotype: SRSF2 P95H/wt) | cell viability ([2]; SRSF2 genotype: SRSF2 wt/wt) | cell viability ([3]; SRSF2 genotype: SRSF2 P95H/wt) | cell viability ([3]; SRSF2 genotype: SRSF2 wt/wt) | cell viability ([4]; SRSF2 genotype: P95H/wt) | cell viability ([4]; SRSF2 genotype: wt/wt)
CCn1c2ccccc2c2cc(Nc3ccnc(NCCCN4CCOCC4)n3)ccc21 | 4.34% and 6.16% | 6.8% | 19.1% | 24.9% | 2.38% | 0.71% | 0.41% | 1.05%
CC1(C)CC[C@]2(C(=O)O)CC[C@]3(C)C(=CC[C@@H]4[C@@]5(C)C[C@@H](O)[C@H](O)C(C)(C)[C@@H]5CC[C@]43C)[C@@H]2C1 [Maslinic acid] | 84.2% and 80.1% | 84.5% | 91.3% | 108% | 90.7% | 86.9% | 77% | 82.2%
C=CC(=O)N1CC(N2CCN(C(=O)CNc3cc(C4(C)CC4)c(Cl)cc3O)CC2)C1 | 93.9% and 95.2% | 97.3% | 88.9% | 102% | 86.1% | 104% | 112% | 108%
C[N+]12CCc3cc4c(cc3C1(O)Cc1ccc3c(c1C2)OCO3)OCO4 (stereo unspecified) [Hydroprotopine] | 94.4% and 93.5% | 89.5% | 84.6% | 91.9% | 91.2% | 98.8% | 96.3% | 99%
CC(=O)NC(Cc1ccc(O)cc1)C(=O)NC(CCCN=C(N)N)C(=O)NC(Cc1ccccc1)C(N)=O (stereo unspecified) | 87.2% and 83.5% | 85.6% | 84.2% | 88.4% | 87.3% | 85.4% | 87.9% | 87.5%
COc1ccc(-c2cc(=O)c3c(O)cc(O[C@@H]4O[C@H](CO[C@@H]5O[C@@H](C)[C@H](O)[C@@H](O)[C@H]5O)[C@@H](O)[C@H](O)[C@H]4O)cc3o2)cc1 [Linarin] | 107% and 103% | 102% | 95.8% | 101% | 111% | 102% | 103% | 98.7%
CCOC(=O)C1=C(C)NC(=S)NC1c1cccc(O)c1 (stereo unspecified) [Monastrol] | 106% and 97.8% | 103% | 103% | 99.4% | 105% | 103% | 101% | 102%
NC(=O)c1cnccn1 [Pyrazinamide (Pyrazinoic acid amide)] | 107% and 105% | 110% | 104% | 114% | 103% | 105% | 95.6% | 109%
C[C@@H]1CC[C@@]2(NC1)O[C@H]1C[C@H]3[C@@H]4CC=C5C[C@@H](O[C@@H]6O[C@H](CO)[C@@H](O[C@@H]7O[C@@H](C)[C@H](O)[C@@H](O)[C@H]7O)[C@H](O)[C@H]6O)CC[C@]5(C)[C@H]4CC[C@]3(C)[C@H]1[C@@H]2C [Khasianine] | 104% and 102% | 103% | 102% | 104% | 104% | 102% | 104% | 107%
CC(=O)OCC(=O)[C@@]1(O)CC[C@H]2[C@@H]3CCC4=CC(=O)C=C[C@]4(C)[C@H]3[C@@H](O)C[C@@]21C [Prednisolone acetate (Omnipred)] | 87.3% and 81.8% | 84.8% | 86.1% | 84% | 80.5% | 80.3% | 73.3% | 87%
O=c1cc(-c2ccccc2)oc2cc(O[C@@H]3O[C@H](CO[C@@H]4O[C@H](CO)[C@@H](O)[C@H](O)[C@H]4O)[C@@H](O)[C@H](O)[C@H]3O)c(O)c(O)c12 [Oroxin B] | 101% and 105% | 98.7% | 102% | 104% | 112% | 107% | 95.6% | 98.6%
COc1ccc(S(=O)(=O)NCc2ccc(C(=O)NCCc3ccc(Cl)cn3)cc2)cc1 | 83.3% and 86.3% | 81.6% | 84.3% | 105% | 83.4% | 90.9% | 92.7% | 104%
O=C(O)c1cc(=O)cc(C(=O)O)o1 [Chelidonic acid] | 105% | 113% | 110% | 106% | 101% | 107% | 110% | 105%
CS(=O)(=O)c1ccc(-c2cnc(N)c(C(=O)Nc3ccccc3)n2)cc1 | 108% and 109% | 116% | 113% | 110% | 109% | 110% | 98.9% | 91.7%
CN1[C@@H]2CC[C@H]1C[C@@H](OC(c1ccccc1)c1ccccc1)C2 [Benztropine mesylate] | 82.3% and 93.2% | 87% | 81.9% | 91.2% | 83.7% | 100% | 88% | 79.9%
CC(C)c1c2cc(-c3ccnc(NC4CCC(NC5CCOCC5)CC4)n3)ccc2nn1C (stereo unspecified) | 10% and 24.4% | 8.4% | 13.4% | 6.58% | 0.76% | 0.31% | 2.85% | 13.2%
N#CC1(c2ccc(NC(=O)c3cccnc3NCc3ccncc3)cc2)CCCC1 [Apatinib mesylate] | 79.4% and 87.5% | 81.8% | 77.7% | 86.2% | 45.8% | 42.6% | 68.4% | 62.5%
C[C@H]1[C@H](OC(=O)CCC(=O)O)O[C@@H]2O[C@@]3(C)CC[C@H]4[C@H](C)CC[C@@H]1[C@@]24OO3 [Artesunate] | 43.3% and 38.6% | 41.2% | 42.7% | 37.8% | 34.5% | 28.3% | 2.96% | 17.9%
CCCOc1ccc2c(c1)CC[C@@H]1[C@@H]2CC[C@]2(C)[C@@H](OC)CC[C@@H]12 [Promestriene] | 86.2% and 89.4% | 94.1% | 76.6% | 89.8% | 83.1% | 97.2% | 59.6% | 66.2%

SMILES | cell viability ([1]; SRSF2 genotype: SRSF2 P95H/wt) | cell viability ([1]; SRSF2 genotype: SRSF2 wt/wt) | cell viability ([2]; SRSF2 genotype: SRSF2 P95H/wt) | cell viability ([2]; SRSF2 genotype: SRSF2 wt/wt) | cell viability ([3]; SRSF2 genotype: SRSF2 P95H/wt) | cell viability ([3]; SRSF2 genotype: SRSF2 wt/wt) | cell viability ([4]; SRSF2 genotype: P95H/wt) | cell viability ([4]; SRSF2 genotype: wt/wt)
CCN1CCN(Cc2ccc(C(=O)Nc3ccc(C)c(Oc4ccc5c(c4)CC(=O)N5)c3)cc2C(F)(F)F)CC1 | 4.41% and 19.5% | 9.71% | 70.5% | 82.1% | 46.6% | 45% | 45% | 44.8%
Cc1ccc(S(=O)(=O)Nc2nc3ccccc3nc2Nc2ccc3nsnc3c2)cc1 [XL147 analogue] | 95.3% and 101% | 105% | 97.6% | 104% | 99.2% | 98.7% | 101% | 94.5%
C=C1CC2(O)OC3(CC2C(C)C)C(C)CCC13 (stereo unspecified) [Curcumol] | 106% and 101% | 102% | 112% | 107% | 97.8% | 108% | 99.9% | 102%
O=C1C[C@@H]2[C@@H](CO)[C@H](O)C[C@@H]2O1 [Corey Lactone Diol] | 110% | 101% | 105% | 110% | 102% | 108% | 101% | 93.3%
COc1cccc(OC)c1C(=O)OCc1cc(O)ccc1O[C@@H]1O[C@H](CO)[C@@H](O)[C@H](O)[C@H]1O [Curculigoside] | 101% and 106% | 106% | 110% | 104% | 105% | 105% | 115% | 109%
COc1ccc(C(NC(=O)c2cnc(-c3cccnn3)[nH]c2=O)c2ccc(OC)cc2)cc1 | 115% and 108% | 111% | 99% | 99.6% | 104% | 104% | 106% | 113%
CO/N=C(\C(=O)N[C@@H]1C(=O)N2C(C(=O)O)=C(CSc3nc(C)c(CC(=O)O)s3)CS[C@H]12)c1csc(N)n1 [Cefodizime Sodium] | 96% and 90.5% | 103% | 100% | 112% | 97.1% | 104% | 99.6% | 107%
C[C@H]1C[C@H]2[C@@H]3CCC4=CC(=O)C=C[C@]4(C)[C@@]3(F)[C@@H](O)C[C@]2(C)[C@@]1(O)C(=O)CO [Betamethasone (Celestone)] | 92.1% and 85.8% | 89.5% | 86.1% | 98.4% | 92.8% | 86% | 84.4% | 108%
O=C(O)CCC(=O)O [Succinic acid] | 90.3% and 88.2% | 88% | 83.8% | 96.1% | 93.1% | 93.6% | 85.1% | 97.5%
COc1ccc(CC(C)NCC(O)c2ccc(O)c(NC=O)c2)cc1 (stereo unspecified) [Formoterol hemifumarate] | 97.2% and 93.9% | 91.5% | 89.5% | 98.5% | 86.6% | 85.8% | 106% | 101%
NCCCC[C@@H]1NC(=O)[C@@H](Cc2ccccc2)NC(=O)[C@H](CC(=O)O)NC(=O)CNC(=O)[C@H](CCCN=C(N)N)NC1=O [Cyclo (-RGDfK)] | 98.8% and 104% | 103% | 98.6% | 103% | 98.5% | 101% | 108% | 118%
CCC(C)SSc1ncc[nH]1 (stereo unspecified) | 14.2% and 15.1% | 11.6% | 6.03% | 4.97% | 1.56% | 3.76% | 4.83% | 3.63%
O=C(O)COc1ccc(Br)cc1C=C1SC(=S)N(Cc2cccnc2)C1=O [Skp2 inhibitor C1 (SKPin C1)] | 34.9% and 35.5% | 35.5% | 18.9% | 18.6% | 5.39% | 2.44% | 3.65% | 9.12%
CC(C(=O)O)c1ccc(C(=O)c2cccs2)cc1 (stereo unspecified) [Suprofen (Profenal)] | 107% and 103% | 93.2% | 94.7% | 110% | 98.9% | 99.9% | 88.8% | 94.2%
COc1cc(-c2ncn(/C=C\C(=O)OC(C)C)n2)cc(C(F)(F)F)c1 | 5.77% and 12.8% | 10.7% | 19.1% | 20.6% | 2.46% | 0.92% | 4.82% | 9.13%
c1cncc(-c2cn[nH]n2)c1 | 78.5% and 56.7% | 64.2% | 88.4% | 96.6% | 88.6% | 99.2% | 31.8% | 34.6%
CCOCCn1c(N2CCCN(C)CC2)nc2ccccc21 [Emedastine] | 100% and 96.7% | 101% | 101% | 107% | 102% | 107% | 114% | 104%
C[C@]12C[C@@H](O)[C@@H]3C[C@@]1(O[C@@H]1O[C@H](CO)[C@@H](O)[C@H](O)[C@H]1O)[C@@]3(COC(=O)c1ccccc1)C(=O)O2 [Albiflorin] | 103% and 108% | 107% | 96.9% | 94.5% | 104% | 98.4% | 98.3% | 92.9%
